Screens: PubChem, The Scripps Research Institute Molecular Screening Center
Hits are enriched below; roughly 2.9% of the tested compounds scored in any of these assays.
pPAFAH FP inh: pPAFAH enzyme inhibitors, primary screen, biochemical, fluorescence polarization, human. 330,000 compounds, 1.5% hits. AID 463082, 2010. inhibition, % at 3.39 µM. Platelet-activating factor acetylhydrolase (Homo sapiens), Q13093. recombinant pPAFAH, FP-rhodamine probe fluorescence polarization;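 active = inhibition above the mean inhibition across the screen plus 3 SD, cut at about 25% in these data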;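 note: inhibitors block binding of the rhodamine activity-based probe so polarization drops; 0% = enzyme with DMSO and 100% = wells lacking pPAFAH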
LYPLA2 counter: LYPLA2 inhibitors, primary screen, counter-screen for PME1 inhibitor project, biochemical, fluorescence polarization, FP-Rh probe ABPP | AID 2177, 2009 | recombinant LYPLA2 | Acyl-protein thioesterase 2 (Homo sapiens), O95372 | 320,000 compounds, 0.38% hits | inhibition, % at 5.9 µM;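 active = inhibition above the screen-wide mean plus 3 SD, limit set per campaign, cut at about 26% in these data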;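 note: 0% = LYPLA2 with DMSO and 100% = wells lacking LYPLA2 enzyme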
LYPLA1 inh: LYPLA1 inhibitors, primary screen, counter-screen for PME1 inhibitor project, biochemical, fluorescence polarization, FP-Rh probe ABPP. Acyl-protein thioesterase 1 (Homo sapiens), O75608. recombinant LYPLA1. inhibition, % at 5.9 µM. 320,000 compounds, 0.16% hits. AID 2174, 2009;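 active = inhibition above the mean of all tested compounds plus 3 SD, set per campaign, cut at about 14% in these data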;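 note: inhibitors block serine hydrolase probe labeling of LYPLA1 so polarization falls; 0% = enzyme with DMSO and 100% = wells lacking LYPLA1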
Target sequence (O75608 whole entry, looked up): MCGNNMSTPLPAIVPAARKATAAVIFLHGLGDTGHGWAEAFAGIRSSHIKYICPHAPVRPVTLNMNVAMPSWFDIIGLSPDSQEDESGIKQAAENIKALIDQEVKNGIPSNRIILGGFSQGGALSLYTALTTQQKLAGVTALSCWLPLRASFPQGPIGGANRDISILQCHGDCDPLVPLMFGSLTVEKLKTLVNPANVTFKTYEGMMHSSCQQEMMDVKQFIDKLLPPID
PAFAH1B2 inh: PAFAH1B2 enzyme inhibitors, primary screen, biochemical, fluorescence polarization, human | recombinant PAFAH1B2, FP-rhodamine activity probe | Platelet-activating factor acetylhydrolase IB subunit alpha2 (Homo sapiens), P68402 | 340,000 compounds, 1.2% hits | inhibition, % at 3.39 µM;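 active = inhibition above the mean of all tested compounds plus 3 SD, cut at about 24% in these data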;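 note: 0% = enzyme with DMSO and 100% = wells lacking PAFAH1B2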
Target sequence (P68402 whole entry, looked up): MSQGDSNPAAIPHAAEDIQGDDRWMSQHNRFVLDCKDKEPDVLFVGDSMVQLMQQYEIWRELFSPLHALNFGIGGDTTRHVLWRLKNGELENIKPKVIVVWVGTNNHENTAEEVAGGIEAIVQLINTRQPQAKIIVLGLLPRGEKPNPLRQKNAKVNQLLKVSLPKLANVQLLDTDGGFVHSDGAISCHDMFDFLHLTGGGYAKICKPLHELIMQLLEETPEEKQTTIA
PAFAH2 FP inh: PAFAH2 enzyme inhibitors, primary screen, biochemical, fluorescence polarization, human | Platelet-activating factor acetylhydrolase 2, cytoplasmic (Homo sapiens), Q99487 | recombinant PAFAH2, FP-rhodamine activity probe | inhibition, % at 3.39 µM | 340,000 compounds, 0.99% hits | AID 492956, 2010;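 active = inhibition above the mean over all tested compounds plus 3 SD, cut at about 30% in these data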;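 note: inhibitors block probe labeling of enzyme so polarization drops; 0% = enzyme with DMSO and 100% = wells lacking PAFAH2 protein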
PAFAH1B3 inh: PAFAH1B3 enzyme inhibitors, primary screen, biochemical, fluorescence polarization, human. inhibition, % at 3.39 µM. recombinant PAFAH1B3, FP-rhodamine probe. 340,000 compounds, 0.28% hits. Platelet-activating factor acetylhydrolase IB subunit alpha1 (Homo sapiens), Q15102. AID 492972, 2010;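 active = inhibition above the screen-wide average of all tested compounds plus 3 SD, cut at about 25% in these data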;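 note: 0% = enzyme with DMSO only and 100% = wells lacking PAFAH1B3 protein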
Target sequence (Q15102 whole entry, looked up): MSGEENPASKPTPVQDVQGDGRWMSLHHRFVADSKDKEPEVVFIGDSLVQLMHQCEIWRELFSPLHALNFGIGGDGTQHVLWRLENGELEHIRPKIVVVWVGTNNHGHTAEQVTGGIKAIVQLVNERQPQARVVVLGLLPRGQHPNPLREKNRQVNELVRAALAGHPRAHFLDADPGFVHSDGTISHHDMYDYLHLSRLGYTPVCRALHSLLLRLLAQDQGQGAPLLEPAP
PAFAH2 confirm: PAFAH2 enzyme inhibitors, confirmation, biochemical, fluorescence polarization, human | shares compounds with PAFAH2 FP inh | recombinant PAFAH2, FP-rhodamine activity probe | inhibition, % at 3.39 µM | 2,300 compounds, 65% hits | AID 493030, 2011;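 active = mean inhibition over three repeats above a set limit taken from the earlier primary screen, cut at about 30% in these data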;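 note: inhibitor blocks binding of rhodamine activity probe so polarization falls; 0% = enzyme with DMSO and 100% = wells lacking PAFAH2 protein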
Starred values were filed as active, the others as inactive; / = no result given.

SMILES | pPAFAH FP inh | LYPLA2 counter | LYPLA1 inh | PAFAH1B2 inh | PAFAH2 FP inh | PAFAH1B3 inh | PAFAH2 confirm
COC(=O)CCc1c(C)nc(N)[nH]c1=O | 3 | 3 | 2 | 5 | 2 | 3 | /
S=C(NCCCN1CCOCC1)Nc1ccc(N2CCOCC2)cc1 | 6 | -1 | -5 | 10 | 42* | 12 | 4
Cc1ccc(C(=O)NCCC(=O)N2CCC3(CC2)NCCc2[nH]cnc23)cc1 | 6 | -2 | -4 | 2 | -2 | 8 | /
CC(C)CNC(=O)COC(=O)c1cccc(S(=O)(=O)NCC(F)(F)F)c1 | 13 | -1 | -2 | 2 | 31* | 4 | 20
Cc1ccsc1C(=O)OCC(=O)Nc1cccc(S(=O)(=O)N2CCOCC2)c1 | 6 | 0 | -6 | -3 | 77* | -4 | 58*
COc1cc(/C=C/C(=O)OCC(=O)NC(=O)NC(C)(C)C)ccc1OCC#N | -3 | 8 | -1 | -2 | 23 | 0 | /
NS(=O)(=O)c1ccc(N/N=C/c2ccccn2)c([N+](=O)[O-])c1 | -6 | -1 | -4 | -1 | 3 | 11 | /
O=C(Nc1ccsc1C(=O)O)c1ccc(Cl)cc1 | -7 | -6 | -1 | 8 | 31* | 10 | 19
CC1=NN(C(N)=S)C(=O)C1N=Nc1ccc(C)c(Br)c1 (stereo unspecified) | 4 | -5 | 0 | 8 | 42* | 11 | 33*
CCc1cccc(CC)c1NC(=O)COC(=O)CC1c2ccccc2CCN1S(=O)(=O)c1ccccc1 (stereo unspecified) | 23 | 6 | -4 | 3 | 35* | 0 | 21
Nc1ccc(C(=O)OCC(=O)Nc2cccc(S(=O)(=O)NC3=NCCCCC3)c2)cc1[N+](=O)[O-] | 6 | / | / | 3 | 54* | 4 | 60*
CC(C)(C)c1ccc(/C=C2\Oc3cc(O)ccc3C2=O)cc1 | 16 | -2 | 0 | 11 | 47* | 5 | 36*
CCN(CC)S(=O)(=O)c1cc(NC(=O)COC(=O)c2ccc(NC(=O)CC#N)cc2)ccc1C | 20 | -10 | -17 | -9 | 51* | -21 | 50*
O=C1c2cc(CO)cc(O)c2C(=O)c2c(O[C@@H]3OC(CO)[C@@H](O)[C@@H](O)[C@@H]3O)cccc21 (stereo partly specified) | 2 | 6 | 3 | 1 | -2 | 9 | /
COC(=O)NNC(=O)c1ccc(C(C)(C)C)cc1 | 4 | -4 | -3 | 3 | 2 | -4 | /
Cc1cc(C)cc(NC(=O)c2cc(=O)c3ccccc3o2)c1 | 1 | -2 | -4 | 3 | 2 | 5 | /
COC(=O)CCc1c(C)[nH]c(=S)[nH]c1=O | 2 | 3 | 2 | 4 | -8 | -1 | /
COc1ccc(C(N)=S)c(OC)c1 | 3 | 6 | 4 | 5 | -7 | 9 | /
COc1cc(C(=O)OCC(=O)c2c[nH]c3ccccc23)ccc1OCC(=O)N1CCOCC1 | -11 | -17 | -12 | 4 | 34* | -5 | 20
COc1ccc(Cc2nnc(NC(=O)C3CCN(C(=O)c4ccco4)CC3)s2)cc1 | 6 | 3 | 0 | -1 | 12 | 2 | /
O=C(COC(=O)/C=C/c1ccc(F)cc1)NCC1CCCO1 (stereo unspecified) | 2 | / | / | 1 | 38* | 15 | 26
Cc1ccccc1N1CCN(C2=NC(=O)/C(=C\c3cccs3)S2)CC1 | 20 | -2 | -4 | 1 | 41* | 6 | 31*
COc1ccc(C(=O)OCC(=O)c2c[nH]c3ccccc23)cc1OC | -2 | 0 | -2 | 4 | 47* | 0 | 44*
O=C(CN1C(=O)C2CCCCC2C1=O)Nc1cccc([N+](=O)[O-])c1 (stereo unspecified) | 1 | 7 | 0 | 0 | -4 | 0 | /
CC(=O)C(Cc1ccccc1)NC(=O)COC(=O)c1cccc(C)c1[N+](=O)[O-] (stereo unspecified) | 6 | / | / | 7 | 36* | 14 | 14
SMILES | pPAFAH FP inh | LYPLA2 counter | LYPLA1 inh | PAFAH1B2 inh | PAFAH2 FP inh | PAFAH1B3 inh | PAFAH2 confirm
CC(CNC(=O)COC(=O)c1cccs1)c1ccccc1 (stereo unspecified) | 1 | 5 | 0 | 1 | 75* | 6 | 73*
O=C(OCC(=O)C12CC3CC(CC(C3)C1)C2)c1cccnc1Cl | 8 | -4 | -3 | 9 | 47* | 3 | 37*
O=C(c1ccco1)N1CCN(C(=O)C2CCCc3c2[nH]c2ccc(Cl)cc32)CC1 (stereo unspecified) | 4 | 6 | 3 | 0 | 1 | 1 | /
CC1CCCN(c2nc3ccccc3nc2C(C#N)S(=O)(=O)c2cccs2)C1 (stereo unspecified) | 6 | 2 | -1 | 8 | 22 | -4 | /
CCOC(=O)c1c(C)[nH]c(C)c1S(=O)(=O)N(C)CC(=O)Nc1ccccc1OC | 0 | -2 | 1 | 4 | 5 | -2 | /
N#Cc1c(C(F)(F)F)cc(=O)n2c1[nH]c1ccccc12 | / | / | / | 6 | 7 | 19 | /
CCc1cccc(NC(=O)CSc2nnc(Cc3ccc(OC)cc3)c(=O)[nH]2)c1 | -4 | -8 | -6 | 7 | 0 | 1 | /
CCn1ccc(=O)c2cc3c(cc21)OCO3 | 6 | -4 | -3 | 8 | 2 | 12 | /
Cc1ccc(C(=O)NCc2ccc(N3CCN(C(=O)OC(C)(C)C)CC3)cc2)cc1 | 4 | -3 | -1 | 6 | 2 | 7 | /
O=c1oc(-c2ccc([N+](=O)[O-])cc2)nc2ccc(O)cc12 | 5 | 0 | -1 | 7 | 85* | 11 | 67*
O=C(COC(=O)c1ccc(O)cc1O)NC1CCCCCC1 | 10 | 4 | -2 | 5 | 46* | 3 | 31*
O=C(COC(=O)c1ccco1)NC1CCCCC1 | 10 | 2 | 2 | -5 | 80* | -1 | 68*
C=CCNc1nc(C(=O)OCC(=O)Nc2cccc(SC)c2)cs1 | / | / | / | 4 | 62* | 9 | 51*
COc1ccc(NC(=O)c2cccnc2)cc1 | -2 | -5 | -3 | -4 | 3 | 6 | /
C=CCn1c(SCC(=O)N(C)C2CCCCC2)nnc1C1CC1 | 0 | / | / | 5 | 34* | 7 | 25
COc1ccc(C2=CC3=C(Br)C(=O)C(C)(O)C(=O)C3=CO2)cc1 (stereo unspecified) | 15 | -2 | 0 | 8 | 8 | 13 | /
O=C(Nc1ccc2c(c1)CCC2)c1ccc(Cl)nc1 | 0 | -6 | 0 | 19 | -5 | 7 | /
O=C(N/N=C/c1cc([N+](=O)[O-])ccc1O)C1CCCCC1 | 8 | 6 | -2 | 9 | 59* | 7 | 41*
CC(=O)Nc1cccc(-c2nc3ccccc3c(=O)o2)c1 | -4 | -4 | 0 | 1 | -3 | 8 | /
[O-][n+]1cccc(C(O)c2ccccc2)c1 (stereo unspecified) | -5 | -1 | 0 | 3 | 1 | 6 | /
